biological target: TRIM23; assay: pooled miR-30 sensor sort-seq; sequence = guide strand; details: shRNA
Also: reference of the scale not given here.

| Sequence | sensor-assay potency score (higher = more potent) |
| --- | --- |
| TACATGTTCTGTGTGAGCCATT | -1.01 |
| TACAACAAACACAACAGCTTGA | 0.537 |
| TAATCTGAGATTTCCTCTGTGA | 0.349 |
| TTAATTTGTGTTTTCCACCTAC | 0.335 |
| AACTTCTGTAAACTGCTGCTGC | 0.168 |
| TTTCCGTTAACAACTTTGCAAG | -1.22 |

biological target: TRIM25; assay: as above; details: shRNA

| Sequence | sensor-assay potency score (higher = more potent) |
| --- | --- |
| TTTCCGTGTATTCTTGTTGTAG | -0.308 |
| TAAATGGTGTCAAACTTGCTGT | -0.555 |
| TAAATCCACTAACTGTTCCGGG | -0.339 |
| TTGAGAGATGTTGAGTTCGGAT | -0.803 |
| TATAGCACTCTGACAGAGCCAC | -0.415 |
| TTGTTTTAAATCCACTAACTGT | -0.521 |
| TTGTTGTAGCTGCTCCACCTTT | -0.889 |
| TTGAGGTCTATGGTGCTCTGGT | -0.448 |
| TTGTGCTGGGAACATTTGCGGC | -1.66 |
| TTGAGTTCGGATGTGAGCTGGT | 0.643 |
| TTTAATGTAATACTCCAGGAGC | -0.733 |
| TTTATCTTCCTTGTCGAGGTGG | 0.408 |

biological target: TRIM2; assay: as above; details: shRNA

| Sequence | sensor-assay potency score (higher = more potent) |
| --- | --- |
| TTCCATTTGTAGATGCAGCTAC | 0.668 |
| TTGAATCCACTGCTACACCTGT | -0.182 |
| TAGAGTCTCAGAGACAGGGTAA | -0.389 |
| TTAATTGAAAGTTTCATTGTAG | 0.799 |
| TATTGCTATTTACAGCTGCAAA | -1.54 |
| TTGTCTTAAATTTCCCATCGGA | 0.291 |
| ATCACTTTCAGCTTAAACGGGC | -0.591 |
| TTTTTGTCTTAAATTTCCCATC | -1.5 |
| TAAAATTCCATCACATTCCCAT | 0.363 |
| TTTCATTGTAGACTAAAGCATC | -0.921 |
| TTTCCAGTGCTGTACATGCTTG | -1.12 |
| TTCCATTTGAATCCACTGCTAC | -0.305 |

biological target: TRIM38; assay: as above; details: shRNA

| Sequence | sensor-assay potency score (higher = more potent) |
| --- | --- |
| TTTCTTTTTGCACAGCCTGAGG | -1.54 |
| TACGTCTTCAACAAGAGCTGTG | -0.0393 |
| TAACATTTTCTTCACATCGAAG | -1.18 |
| TTTCCATTTAGTTATTCGCATT | -1.66 |
| TTAACATTTTCTTCACATCGAA | -0.794 |
| TTCACATCGAAGTAAAGCTTGG | -0.536 |
| TATAAAAGGATACAACTCCGGC | -0.57 |
| TTAGTTATTCGCATTGCTGTGG | 0.226 |
| TTCTTGATCCGTCTCTTTGAGG | -1.24 |
| TTTTGTCACAGCTTTCTGGAGC | -0.543 |
